What all share (experiment): NCI-60 one-dose screen, 48 h (100 = growth as untreated, 0 = no growth, -100 = all killed)
Conditions in all cases: 10 µM unless noted

The test system of experiment [1] is HCT-15 colon.
The test system of experiment [2] is HT29 colon.
Experiment [3] concerns SNB-75 CNS.
Experiment [4] concerns SNB-19 CNS.
In experiment [5] the test system is U251 CNS.
Experiment [6] deals with PC-3 prostate.
For experiment [7], the system named is SK-MEL-5 melanoma.
Experiment [8] has as its system UACC-62 melanoma.
Experiment [9] concerns LOX IMVI melanoma.
In experiment [10] the test system is SK-MEL-28 melanoma.
Experiment [11] deals with SK-MEL-2 melanoma.
Experiment [12] relates to EKVX NSCLC.
Experiment [13] has as its system SN12C renal.
Experiment [14] deals with UO-31 renal.
Experiment [15] relates to TK-10 renal.
In experiment [16] the test system is ACHN renal.
For experiment [17], the system named is CAKI-1 renal.
Experiment [18] relates to A498 renal.
For experiment [19], the system named is CCRF-CEM leukemia.
Experiment [20] concerns MOLT-4 leukemia.

This is part of a sample that, as a whole, favours compounds with a hit. Of some 83,000 tested, about 20% had one in any assay.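 Cells were grown in 96-well plates and exposed to the test compound at a single concentration for 48 hours; results are reported as percent growth, with values below 10 considered active.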 A number with no mark means an inactive call. Activity calls are given as the source filed them.

In the case of `CN1C(=O)/C(=C/c2ccc(C(=O)Nc3ncc(Cc4cc(Cl)ccc4Cl)s3)cc2)SC1=S`, the growth was 49% in [1]; 64% in [2]; 63.1% in experiment [3]; 87.8% in [4]; 82.7% in experiment [5]; 65.8% in experiment [6]. Moreover, the growth is 67% in experiment [7]; 34.2% in experiment [8]; 41.7% in [9]; 77% in experiment [10]; 101% in experiment [11]; 67% in experiment [12]. The growth in experiment [13] is 87.7%; in experiment [14], 63.4%; in [15] it was 79.6%; in experiment [16], 58.8%; in experiment [17], 30.2%; in experiment [18] it was 77.4%. Moreover, the figures for the growth in experiment [19] and in experiment [20] were 62.9% and 70.8%, respectively.
For the compound `COc1ccc(C/C(C)=C(\c2ccc(Cl)cc2)c2ccc(OCCN3CCCC3)cc2)cc1`, the growth was 40.2% in experiment [1]; 19.6% in experiment [2]; 88.5% in [3]; 92.1% in experiment [4]; 61.1% in experiment [5]; 77.8% in experiment [6]. In addition, the growth in experiment [7] is 89.7%; in experiment [8] it was 90.8%; in experiment [9], 82.9%; in experiment [10], 91.4%; in experiment [11], 96.8%; in experiment [12] it was 96.7%. Further, the growth in experiment [13] is 82.7%; in [14] it was 66.3%; in experiment [15] it was 87.6%; in experiment [16], 94.8%; in experiment [17] it was 83.4%; in experiment [18], 110%. The figures for the growth in experiment [19] and in experiment [20] were 57.2% and 44.6%, respectively.
On to `Cc1ccc(Cc2cnc(NC(=O)/C=C/c3ccc(C)o3)s2)cc1`, for which the growth in experiment [1] was 19.9%; in [2] it was 11.4%; in experiment [3] it was 26.7%; in [4] it was 56.4%; in [5], 41.9%; in [6], 33.3%. In addition, the growth is 23.8% in experiment [7]; 31.9% in experiment [8]; 49.5% in [9]; 65.5% in experiment [10]; 53.8% in experiment [11]; 49.7% in [12]. The growth in experiment [13] is 51.7%; in experiment [14], 48.5%; in experiment [15], 68%; in [16], 40.4%; in [17], 36%; in [18], 25.1%. In addition, the values for the growth in [19] and in experiment [20] were 27.8% and 37.6%, respectively.
On to `CC1(C)CC(=O)C2=C(C1)C(c1ccc(Cl)cc1)n1ncc(C#N)c1N2` (stereo not given), for which the growth in experiment [1] was 105%; in experiment [2], 106%; in experiment [3], 75.6%; in experiment [4], 96.5%; in [5], 97.8%; in experiment [6], 90.4%. For the same compound, the growth was 95.4% in [7]; 89.8% in [8]; 107% in experiment [9]; 112% in experiment [10]; 103% in experiment [11]; 92.8% in [12]. Further, the growth in experiment [13] was 90.9%; in [14] it was 85.5%; in [15], 107%; in experiment [16], 93.2%; in experiment [17] it was 90.3%; in [18], 103%. Moreover, the growth in experiment [19] was 98.4%; in [20] it was 98.1%.
Consider `CCN(CC)CCOc1ccc(Nc2ncc3cc(-c4c(Cl)cccc4Cl)c(=O)n(CCOC)c3n2)cc1`, for which the growth in [1] was 12.9%; in experiment [2], -22.6% (active); in [3], -39.9% (active); in experiment [4], 18.4%; in [5], 0.141% (active); in experiment [6], 60%. Moreover, the growth was 13.6% in experiment [7]; 32.1% in [8]; -77.6% (active) in [9]; 36.9% in experiment [10]; 34.8% in [11]; 27.3% in experiment [12]. For the same compound, the growth is 10.5% in [13]; -88.9% (active) in experiment [14]; -55.5% (active) in experiment [15]; 5.69% (active) in experiment [16]; 2.96% (active) in experiment [17]; -75.9% (active) in [18]. Also, the figures for the growth in experiment [19] and in experiment [20] were 4.55% (active) and 1.6% (active), respectively.
For `Cc1ccc2nc(-c3ccc(C(=O)N/N=C/c4ccc([N+](=O)[O-])cc4)cc3)[nH]c2c1`, the growth in experiment [1] was 102%; in [2], 102%; in experiment [3], 97.1%; in [4], 104%; in experiment [5], 107%; in [6], 98.2%. Moreover, the growth was 98.5% in [7]; 97.4% in experiment [8]; 98.8% in experiment [9]; 112% in [10]; 116% in [11]; 108% in experiment [12]. The growth in [13] is 106%; in experiment [14] it was 86.4%; in [15] it was 127%; in experiment [16] it was 104%; in [17], 97.4%; in experiment [18], 82.8%. Also, the growth in experiment [19] was 95.3%; in [20], 93.4%.
For the compound `O=S(Nc1ccccc1)c1ccc(Cl)cc1` (stereo not given), the growth in experiment [1] is 109%; in experiment [2] it was 102%; in experiment [3] it was 83.2%; in experiment [4], 96.8%; in experiment [5] it was 95.1%; in experiment [6], 89.8%. The growth in experiment [7] was 99.8%; in experiment [8] it was 90.4%; in experiment [9], 100%; in experiment [10] it was 107%; in [11], 95.2%; in experiment [12] it was 102%. Besides, the growth in experiment [13] was 102%; in [14], 85.7%; in experiment [15], 103%; in experiment [16], 94.5%; in [17] it was 95.5%; in [18], 95.8%. For the same compound, the growth in [19] is 95.7%; in experiment [20], 85.7%.
In the case of `CCn1cc(C(=O)N/N=C/c2cccc(F)c2)c(=O)c2cc(F)c(N3CCNC(C)C3)c(F)c21` (stereo not given), the growth was -81.8% (active) in [1]; -87.2% (active) in experiment [2]; 90.1% in [3]; -59.4% (active) in experiment [4]; -74.3% (active) in experiment [5]; 69.6% in [6]. Further, the growth in experiment [7] is 52.6%; in [8], 64.8%; in [9], -90.9% (active); in [10] it was -64.3% (active); in [11], 104%; in experiment [12], 50.7%. The growth in experiment [13] is -4.46% (active); in experiment [14], 20.6%; in experiment [15], 101%; in experiment [16], 74.4%; in experiment [17], 66.7%; in experiment [18], 99.2%. In addition, the growth in [19] is -47% (active); in [20] it was -26% (active).

The values above are taken from PubChem BioAssay (NCI).
